Measurements as given in the supplement of paper PMC6555819.

Assays:
Assay in all cases: PBM binding z-score (relative to random genomic background probes); higher = stronger binding; sequences stand for … in GC…GCGATTGACAGCGTAGAATGAAGG
[1] = test system: FXR:RXRa (NR concentration 270 nM, RXRa partner concentration 90 nM)
Procedure, shortened: (§1)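 Each nuclear receptor dimer, without ligand, was incubated for 1 h on custom Agilent 4×180K protein-binding microarrays. Binding was detected with antibodies against each partner (one per run), and scanned fluorescence was regression-normalized. The binding z-scores are referenced to random human genomic background probes.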

[2] = test system: LXRa:RXRa (NR concentration 270 nM, RXRa partner concentration 90 nM)
Procedure, shortened: as §1

[3] = test system: LXRa homodimer (NR concentration 270 nM)
Procedure, shortened: as §1

[4] = test system: LXRb:RXRa (NR concentration 270 nM, RXRa partner concentration 90 nM)
Procedure, shortened: as §1

[5] = test system: PPARa:RXRa (NR concentration 270 nM, RXRa partner concentration 90 nM)
Procedure, shortened: as §1

[6] = test system: PPARg:RXRa (NR concentration 180 nM, RXRa partner concentration 90 nM)
Procedure, shortened: as §1

[7] = test system: PPARg:RXRa 270nM:90nM, anti-RXR (NR concentration 270 nM, RXRa partner concentration 90 nM)
Procedure, shortened: as §1

[8] = test system: PPARg:RXRa 30nM:10nM, anti-RXR (NR concentration 30 nM, RXRa partner concentration 10 nM)
Procedure, shortened: as §1

[9] = test system: PPARg:RXRa 90nM:30nM, anti-RXR (NR concentration 90 nM, RXRa partner concentration 30 nM)
Procedure, shortened: as §1

[10] = test system: PPARg:RXRa DBDmut IVT, anti-RXR (DBD mutation: RXRa K156A/R161A, NR concentration 270 nM, RXRa partner concentration 90 nM)
Procedure, shortened: as §1

[11] = test system: PPARg:RXRa IVT, anti-PPARg (NR concentration 270 nM, RXRa partner concentration 90 nM)
Procedure, shortened: as §1

[12] = test system: PPARg homodimer (NR concentration 180 nM)
Procedure, shortened: as §1

[13] = test system: PXR:RXRa (NR concentration 270 nM, RXRa partner concentration 90 nM)
Procedure, shortened: as §1

[14] = test system: PXR homodimer (NR concentration 270 nM)
Procedure, shortened: as §1

[15] = test system: RARa:RXR (NR concentration 270 nM, RXRa partner concentration 90 nM)
Procedure, shortened: as §1

[16] = test system: RARa homodimer (NR concentration 270 nM)
Procedure, shortened: as §1

[17] = test system: RARb:RXRa (NR concentration 270 nM, RXRa partner concentration 90 nM)
Procedure, shortened: as §1

Sequence	PBM binding z-score [1]	PBM binding z-score [2]	PBM binding z-score [3]	PBM binding z-score [4]	PBM binding z-score [5]	PBM binding z-score [6]	PBM binding z-score [7]	PBM binding z-score [8]	PBM binding z-score [9]	PBM binding z-score [10]	PBM binding z-score [11]	PBM binding z-score [12]	PBM binding z-score [13]	PBM binding z-score [14]	PBM binding z-score [15]	PBM binding z-score [16]	PBM binding z-score [17]
CTATGTAGGCTAAGGGGGTCATTCAGTTTGAAAG	3.71	3.81	0.999	5.74	5.31	5.77	6.41	3.65	6.14	5.39	5.71	1.72	5.12	8.71	5.12	0.465	2.69
CCGAGTAGGTTACGAGGGAGCATTCAGTGCGAAT	-0.0908	3.55	-0.145	1.05	1.52	1.15	1.55	0.0513	0.563	4.73	3.51	0.106	0.602	0.000491	0.506	-0.145	0.887
CTATGTAGGTTAAGGGGGTAATTCAGTTTGAAAG	1.45	2.81	0.813	4.23	4.84	7.58	6.9	5.33	6.78	7.52	7.27	2.67	2.99	1.83	2.31	1.28	2.32
CCATGTAGGTTAAGGGGGTCATTCAGTTTGAAAG	4.98	4.71	3.76	6.22	5.88	7.38	7.13	4.55	6.52	5.55	6.99	4.47	5.83	12.1	5.82	2.79	3.46
CCGAGTAGATTACGAGGGGGCATTCAGTGCGAAT	0.841	2.24	0.791	3.36	1.75	0.167	0.849	0.0804	0.742	0.434	0.871	0.638	2.73	3.64	1.79	-0.0773	0.973
TCGAGTAGGTTACGGGGGGATTCAGGGATGAAGA	2.95	2.87	1.21	5.21	3.11	5.11	4.06	3.29	4.14	4.94	5.45	3.89	3.86	2.74	3.13	2.04	2.8
CCGAGTAGGTTACGAGGGGGGATTCAGTGCGAAT	2.34	3.82	0.79	5.43	2.99	2.52	3.71	1.57	3.4	5.06	4.91	2	3.27	2.11	2.61	0.858	1.84
TCGAGTAGGTAACGGGGGCATTCAGGGATGAAGA	1.53	1.83	0.159	4.16	3.41	4.6	4.51	2.68	3.8	4.46	5.38	1.54	2.44	1.58	2.48	0.232	1.74
CTATGGAGGTTAAGGGGGTCATTCAGTTTGAAAG	6.34	5.63	4.04	6.44	6.28	6.41	6.6	3.97	5.74	4.65	6.42	4.29	6.58	12.7	6.29	2.33	4.01
CCAAGTAGGTTACGAGGGGGCATTCAGTGCGAAT	3.42	7.37	1.65	6.39	4.05	4.83	4.89	2.33	3.81	6.86	6.44	2.19	5.04	6.14	3.18	1.41	2.52
CCGAGTTGGTTACGAGGGGGCATTCAGTGCGAAT	1.35	3.69	1.21	4.27	2.31	-0.0841	0.784	-0.706	0.481	0.938	1.51	1.98	3.41	7.65	2.14	0.677	1.31
CCGAGTAGGTTACGAGGGGGCATTCAGTGCGAAT	2.35	6.98	1.84	6.35	3.42	2.22	3.3	1.24	2.55	4.8	4.49	2.04	5.02	6.02	3.43	0.391	2.2
CCGAGTAGGTTACGAGGGGGCCTTCAGTGCGAAT	0.952	2.66	0.0596	3.94	2.44	1.5	2.53	0.553	1.8	4.2	4	1.59	1.73	0.533	1.56	0.0772	1.47
TCGAGTAGGTTCCGGGGGCATTCAGGGATGAAGA	2.36	1.8	0.316	4.06	2.5	0.485	2.22	1.38	2.24	1.44	2.23	1.05	2.68	1.13	1.96	-0.469	1.17
CCGAGTAGGTTACGAGGGGGCATTCATTGCGAAT	2	6.78	1.16	6.12	3.42	2.64	3.26	1.35	2.85	4.44	4.49	1.17	4.23	0.535	2.77	0.224	1.94
TCGAGTAGGTTACGGGAGCATTCAGGGATGAAGA	0.293	0.0567	-0.651	0.0342	1.82	1.59	2.09	1.25	1.7	2.84	3.32	-0.122	0.0708	-0.797	0.667	-0.752	0.692
TCGAGTAGGTTACGGCGGCATTCAGGGATGAAGA	-0.0492	0.356	-0.342	0.0226	1.32	0.838	1.73	1.18	1.43	3.16	2.85	-0.171	-0.0606	-0.885	0.128	-1.2	0.794
TCGAGTAGGTTACGGGGGCAATCAGGGATGAAGA	1.97	2.28	0.238	4.49	4.14	6.62	5.6	3.37	4.85	4.86	6.27	1.35	2.64	0.755	2.99	-0.0158	2.43
TCGAGTAGGTTTCGGGGGCATTCAGGGATGAAGA	2.38	2.27	0.973	4.48	2.96	1.4	2.99	2.29	2.8	2.63	3.84	1.79	2.62	2.07	2.22	0.713	1.67
CTATGTAGGTTAAGGGGGTCATTCCGTTTGAAAG	4.77	5.26	3.1	6.22	6.1	8.1	7.77	5.98	7.6	7.72	7.69	3.57	5.52	4.83	5.89	1.49	3.33
TCGAGCAGGTTACGGGGGCATTCAGGGATGAAGA	2.74	2.64	0.7	4.88	4.14	4.31	4.37	2.24	3.46	2.41	4.12	1.23	3.03	0.942	3.16	0.368	2.53
TCGAGTAGGTTACGAGGGCATTCAGGGATGAAGA	0.963	1.16	-0.0456	0.518	2.58	3.58	3.11	1.61	2.6	3.87	4.89	0.36	1.43	0.25	1.69	-0.742	1.63
CTATGTAGGTTAAGGTGGTCATTCAGTTTGAAAG	1.04	1.15	0.413	1.09	3.64	5.35	4.98	2.07	4.28	7.1	7	1.36	0.913	0.758	0.941	0.483	1.53
TCGAGTAGGTTACGGGGGCATTCGGGGATGAAGA	3.14	3.56	0.662	5.09	4.28	6.03	5.81	3.14	4.8	5.16	5.85	3.02	3.55	2	3.36	0.243	2.54
TCGAGTAGGTTACGGGGGCATTTAGGGATGAAGA	3.13	3	0.674	5.04	4.52	6.04	5.65	2.96	4.66	5.1	5.8	1.44	3.25	1.54	3.29	0.213	2.56
TCGAGTAGGCTACGGGGGCATTCAGGGATGAAGA	1.68	1.1	-0.259	3.17	2.56	1.6	2.51	1.38	1.8	2.36	3.36	0.299	1.77	0.484	1.43	-0.44	0.961
CTATGTAGGTTAAGGGGGTCATTAAGTTTGAAAG	4.76	4.56	2.21	5.86	6	8.78	7.7	5.93	8.13	7.49	7.73	3.7	5.89	12.5	5.37	1.68	3.58
CCGAGTAGGTTACGAGGGGCCATTCAGTGCGAAT	1.12	5.25	-0.218	3.07	1.76	1.4	1.54	0.0553	0.829	4.13	3.51	0.766	2.92	1.09	1.11	0.136	1.47
TCGAGTAGGTTACGGGGGCCTTCAGGGATGAAGA	1.17	1.71	0.239	4.15	2.99	2.78	3.68	1.85	2.72	4.03	4.68	0.342	1.52	0.275	1.48	-0.236	1.58
TCGACTAGGTTACGGGGGCATTCAGGGATGAAGA	2.94	2.96	1.01	5.58	4.29	6.51	5.97	4.68	5.76	5.37	6.51	2.41	3.59	2.11	3.47	0.467	2.91
